Bioassay records: PubChem, National Center for Advancing Translational Sciences (NCATS)
Most compounds without a hit are left out; they make up all but 3.5% or so of the library.
Tau fluor cs: counter-screen for tau fibril formation inhibitors | tau K18 P301L Alexa594 fluorescence, heparin fibrillization | Potency, µM (titrated, usually from 57.7 µM), without a hit: at the highest dose activity change, negative = decrease | 0.93% of 280,000 active | AID 1463; further: nearly all actives have a fitted effect of over 55% in size
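Human tau K18 P301L (15 uM unlabeled, 0.24 uM Alexa 594-labeled) in 100 mM sodium acetate pH 7 with 20 uM heparin, 6 hr at 37 C. ThT 30 uM added, 1 hr ambient; Alexa 594 FP and total fluorescence read at 555/632 nm.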
Tau ThT inhib: blocks human tau fibril formation measured by thioflavin T; recombinant tau K18 P301L, heparin-induced fibrillization, ThT fluorescence; Potency, µM (highest dose often 57.4 µM), for the others: top-dose activity, negative = inhibition, usual class: inhibitors; 2.1% of 270,000 active; AID 1460; further: nearly all actives have a fitted effect of over 55% in size
Target sequence (P10636 561-689 P618L limits assumed): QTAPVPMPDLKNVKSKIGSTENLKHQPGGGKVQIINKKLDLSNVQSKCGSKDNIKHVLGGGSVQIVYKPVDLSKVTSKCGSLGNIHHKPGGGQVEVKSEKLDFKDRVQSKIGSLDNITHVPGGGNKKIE
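Aggregation was driven by heparin (20 uM final) acting on recombinant tau […] bearing P301L in 100 mM sodium acetate pH 7; fibrils were detected with Thioflavin T.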
Tau fibril FP: tau fibrillization inhibition (FP); K18 P301L tau heparin fibrillization, Alexa594 FP, 6 h; Potency, µM (top dose mostly 57.7 µM), inactives show at the top dose activity, negative = inhibition, usual class: inhibitors; P10636; 0.39% of 280,000 active; AID 1468; further: nearly all actives have a fitted effect of over 55% in size
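Heparin (20 uM) drove fibril formation of recombinant tau K18 P301L, 15 uM unlabeled with 0.24 uM Alexa 594 label, for 6 hr at 37 C in 100 mM sodium acetate pH 7. Fluorescence polarization (555/632 nm) read 1 hr after 30 uM ThT.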
KDM4E inh: blocks human JMJD2E demethylase activity | 1.6% of 230,000 active | Potency, µM (highest dose often 57.1 µM), for inactives: at the top dose activity change, negative = inhibition, actives largely listed as inhibitors | JMJD2E catalytic domain, FDH-coupled NADH fluorescence (FDH is formaldehyde dehydrogenase);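 further: 0% = wells with enzyme and -100% = buffer wells without enzyme; nearly all actives have a fitted effect of over 50% in size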
TR SRC2 fluor cs: counter-screen for TRb-SRC2 inhibitors: fluorescence interference; TRb/SRC2 Texas Red total fluorescence interference; Potency, µM (top dose mostly 106 µM), inactives show at the highest dose fluorescence change, negative = quenching; 0.29% of 280,000 active; AID 1479; active means well fitted curve in either direction with a large enough effect; inconclusive means small, poorly fitted or top-dose-only effect
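Flags fluorescent or light-absorbing compounds by total fluorescence, S + 2P, at 555 nm excitation and 632 nm emission. Mixture: 20 nM Texas Red SRC2 peptide, 0.6 uM human TRb LBD, 1 uM T3, 5% DMSO; compound exposure 5 h at ambient temperature.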
TRb-SRC2 inh: TRbeta-SRC2 interaction inhibition; P10828; TRbeta-SRC2 peptide binding, fluorescence polarization; receptor liganded with 1 µM T3; Potency, µM (doses to about 106 µM), for the others: at the highest dose activity change, negative = inhibition, usual class: inhibitors; 0.065% of 280,000 active;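 further: plate controls were bound peptide for no effect and peptide without receptor for full effect; nearly all actives have a fitted effect of over 50% in size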
Target sequence (P10828 whole entry, looked up): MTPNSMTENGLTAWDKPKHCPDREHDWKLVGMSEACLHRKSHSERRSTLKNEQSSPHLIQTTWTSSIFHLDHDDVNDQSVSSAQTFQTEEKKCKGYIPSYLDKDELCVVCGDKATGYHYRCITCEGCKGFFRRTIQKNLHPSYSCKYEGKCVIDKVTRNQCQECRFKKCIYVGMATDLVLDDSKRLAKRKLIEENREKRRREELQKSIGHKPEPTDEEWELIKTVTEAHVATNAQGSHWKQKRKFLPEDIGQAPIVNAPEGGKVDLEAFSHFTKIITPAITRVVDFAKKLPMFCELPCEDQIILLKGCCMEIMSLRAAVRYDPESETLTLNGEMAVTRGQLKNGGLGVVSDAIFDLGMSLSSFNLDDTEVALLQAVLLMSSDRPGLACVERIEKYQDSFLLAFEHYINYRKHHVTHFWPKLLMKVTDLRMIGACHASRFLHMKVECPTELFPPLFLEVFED
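Compounds were added to 0.6 uM TRb ligand-binding domain and 20 nM Texas Red-labeled SRC2 peptide in Tris buffer containing 1 uM T3, incubated 5 hr at ambient temperature, then read by fluorescence polarization.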
* hit, by the source's call; [ ] = another dose, or the depositor's remark. Unless noted, the call rests on the fitted dose curve; in most records, active means well fitted curve in the direction sought with a large enough effect; inconclusive means small, poorly fitted or top-dose-only effect, or another doubt; inactive means no such curve, though single readings can be large; an effect the other way counts as inactive or inconclusive. Unless noted, on the % scale 0 is the no-effect control and ±100 the full control effect; potency means the concentration at half of the fitted maximal effect.

CCC(=O)Nc1ccc(SC#N)cc1C was read as Tau fluor cs -22.1%, Tau ThT inhib 8.91µM*, Tau fibril FP inconclusive, KDM4E inh -0.9%, TR SRC2 fluor cs -4.3% and TRb-SRC2 inh -2.4%.
CCOC(=O)CSc1ncc(OC)c(Sc2ccc(Cl)cc2)n1 was read as Tau fluor cs -13.5%, Tau ThT inhib -13.1%, Tau fibril FP -1.1%, KDM4E inh -12.0%, TR SRC2 fluor cs -4.6% and TRb-SRC2 inh 3.8%.
Cc1cc(/C=N/NC(=O)c2cccc([N+](=O)[O-])c2)c(C)n1-c1ccccc1 was read as Tau fluor cs inconclusive, Tau ThT inhib inconclusive, Tau fibril FP inconclusive, KDM4E inh -18.2%, TR SRC2 fluor cs -9.0% and TRb-SRC2 inh 11.3%.
Screening CCN(CC)c1ccc(/C=C(\C#N)C(N)=S)cc1 returned Tau fluor cs inconclusive, Tau ThT inhib 4.47µM*, Tau fibril FP -1.7%, KDM4E inh -10.3%, TR SRC2 fluor cs 0.1% and TRb-SRC2 inh 1.4%.
Screening C(=N\Nc1ccccn1)/c1c[nH]c2ccccc12 returned Tau fluor cs 14.1µM*[quencher], Tau ThT inhib 7.08µM*, Tau fibril FP 9.1%, KDM4E inh -24.9%, TR SRC2 fluor cs -5.2% and TRb-SRC2 inh 1.1%.
`Cc1ccc(C(F)(F)F)cc1NC(N)=S` gave Tau fluor cs 1.1%, Tau ThT inhib -1.8%, Tau fibril FP 4.7%, KDM4E inh 10.9%, TR SRC2 fluor cs 1.4% and TRb-SRC2 inh -0.9%.
For COc1cccc(NC(=O)CC(C)S(=O)(=O)c2ccc3c(c2)NC(=O)CO3)c1 (stereo unspecified) the results were Tau fluor cs 6.1%, Tau ThT inhib 6.6%, Tau fibril FP 2.2%, TR SRC2 fluor cs 20µM*[quencher] and TRb-SRC2 inh -11.5%.
CCSc1nc2ccccc2n1CC(N)=O was read as Tau fluor cs 3.2%, Tau ThT inhib -0.8%, Tau fibril FP 6.7%, KDM4E inh 16.7%, TR SRC2 fluor cs -6.7% and TRb-SRC2 inh -7.8%.
Screening CCOc1ccc(N/C=C/C(=O)c2ccc3ccccc3c2)c([N+](=O)[O-])c1 returned Tau fluor cs inconclusive, Tau ThT inhib 1.12µM*, Tau fibril FP 2.3%, KDM4E inh 4.3%, TR SRC2 fluor cs 0.0% and TRb-SRC2 inh 0.9%.
Screening CCOc1cc(/C=N/NC(=O)CSc2nncn2C)ccc1OCc1ccccc1 returned Tau fluor cs -3.3%, Tau ThT inhib -11.5%, Tau fibril FP -5.2%, KDM4E inh 5.5%, TR SRC2 fluor cs -2.1% and TRb-SRC2 inh -1.1%.
O=C(NC1CCCCC1)c1ccc2c(c1)sc1nc(-c3ccc(F)cc3)cn12 was read as Tau fluor cs 2.9%, Tau ThT inhib -4.0%, Tau fibril FP 0.9%, TR SRC2 fluor cs -8.8% and TRb-SRC2 inh -0.9%.
For CN(C)/N=C/C=C1\CC/C(=C\c2ccc(Br)cc2)C1=O the results were Tau fluor cs inconclusive, Tau ThT inhib 0.891µM*, Tau fibril FP -3.4%, KDM4E inh 9.3%, TR SRC2 fluor cs -1.2% and TRb-SRC2 inh -12.1%.
For CCC(=O)N1CCCc2cc(S(=O)(=O)N3CCC(C(=O)Nc4cccc(Cl)c4)CC3)ccc21 the results were Tau fluor cs inconclusive, Tau ThT inhib -11.3%, Tau fibril FP -1.3%, TR SRC2 fluor cs 0.9% and TRb-SRC2 inh 5.0%.
Cn1cccc1/C=C1\SC(=S)N(NC(=O)c2ccccc2O)C1=O was read as Tau fluor cs inconclusive, Tau ThT inhib 7.94µM*, Tau fibril FP 3.8%, KDM4E inh -7.6%, TR SRC2 fluor cs -2.4% and TRb-SRC2 inh 9.2%.
For CCC(CC)C(=O)Nc1nnc(S(=O)(=O)N2CCCCCC2)s1 the results were Tau fluor cs -16.2%, Tau ThT inhib inconclusive, Tau fibril FP -8.3%, TR SRC2 fluor cs inconclusive and TRb-SRC2 inh -9.3%.
`O=C(N/N=C/c1ccc(O)cc1)Nc1cccc2nsnc12` gave Tau fluor cs inconclusive, Tau ThT inhib inconclusive, Tau fibril FP -6.3%, KDM4E inh -13.6%, TR SRC2 fluor cs -3.2% and TRb-SRC2 inh 3.6%.
Screening O=c1cc(CSc2nc3ccccc3[nH]2)c2ccccc2[nH]1 returned Tau fluor cs -12.9%, Tau ThT inhib -9.6%, Tau fibril FP -9.3%, KDM4E inh 3.0%, TR SRC2 fluor cs 1.2% and TRb-SRC2 inh -3.1%.
`CCC1CN(C(=O)N2CCC(C(=O)NCCc3ccc(Cl)cc3)CC2)c2ccccc2O1` (stereo unspecified) gave Tau fluor cs 5.01µM*[quencher], Tau ThT inhib -4.3%, Tau fibril FP 12.5%, TR SRC2 fluor cs inconclusive and TRb-SRC2 inh 0.9%.
For Cc1cccc(C)c1OCc1nc2ccccc2c(=O)n1/N=C/c1c[nH]c2ccccc12 the results were Tau fluor cs 3.55µM*[quencher], Tau ThT inhib -4.8%, Tau fibril FP inconclusive, KDM4E inh inconclusive, TR SRC2 fluor cs -4.1% and TRb-SRC2 inh -0.6%.
For Cc1ccc(/C=N/NC(=S)NC(C)C)o1 the results were Tau fluor cs -11.6%, Tau ThT inhib -14.8%, Tau fibril FP -0.4%, KDM4E inh -3.4%, TR SRC2 fluor cs -0.1% and TRb-SRC2 inh -10.0%.
For Cc1ccc(-n2nc(C)c3c2OC(N)=C(C#N)C3c2ccoc2)cc1 (stereo unspecified) the results were Tau fluor cs inconclusive, Tau ThT inhib 12.6µM*, Tau fibril FP inconclusive, KDM4E inh 10µM*, TR SRC2 fluor cs -10.9% and TRb-SRC2 inh inconclusive.
Screening CC(C)C1Nc2ccc(S(N)(=O)=O)cc2C2C=CCC21 (stereo unspecified) returned Tau fluor cs inconclusive, Tau ThT inhib 20µM*, Tau fibril FP inconclusive, KDM4E inh -26.2%, TR SRC2 fluor cs 5.2% and TRb-SRC2 inh 3.1%.
For Cc1sc2ncn(CC(=O)N(C)c3cccc(C(F)(F)F)c3)c(=O)c2c1S(=O)(=O)N1CCN(c2ncccn2)CC1 the results were Tau fluor cs -16.8%, Tau ThT inhib -6.9%, Tau fibril FP 7.1%, TR SRC2 fluor cs 0.0794µM*[quencher] and TRb-SRC2 inh -24.9%[53 µM].
For CC(=O)c1c(C)c(C)c2n1CCn1c(C)ccc1-2 the results were Tau fluor cs inconclusive, Tau ThT inhib 15.8µM*, Tau fibril FP -16.6%, KDM4E inh 22.4µM*, TR SRC2 fluor cs 9.2% and TRb-SRC2 inh -1.8%.
